Source: PubChem BioAssay AID518 (Sanford-Burnham Center for Chemical Genomics, 2006)
The whole screen tested about 64,000 compounds, of which about 55 (0.09%) were called active. No rule for the calls is given here. Only a sample is shown.

Molecular target: Alkaline phosphatase, tissue-nonspecific isozyme (Homo sapiens) (UniProt P05186)
Experiment: inhibition of tissue-nonspecific alkaline phosphatase – biochemical, luminescent (AID 518);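 also: plate controls were vehicle for no effect and reference inhibitor for full effect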
Settings: purified TNAP enzyme, luminescent substrate readout; at 20 µM; hits give high values

Sequence of Alkaline phosphatase, tissue-nonspecific isozyme (Homo sapiens) (P05186 whole entry, looked up): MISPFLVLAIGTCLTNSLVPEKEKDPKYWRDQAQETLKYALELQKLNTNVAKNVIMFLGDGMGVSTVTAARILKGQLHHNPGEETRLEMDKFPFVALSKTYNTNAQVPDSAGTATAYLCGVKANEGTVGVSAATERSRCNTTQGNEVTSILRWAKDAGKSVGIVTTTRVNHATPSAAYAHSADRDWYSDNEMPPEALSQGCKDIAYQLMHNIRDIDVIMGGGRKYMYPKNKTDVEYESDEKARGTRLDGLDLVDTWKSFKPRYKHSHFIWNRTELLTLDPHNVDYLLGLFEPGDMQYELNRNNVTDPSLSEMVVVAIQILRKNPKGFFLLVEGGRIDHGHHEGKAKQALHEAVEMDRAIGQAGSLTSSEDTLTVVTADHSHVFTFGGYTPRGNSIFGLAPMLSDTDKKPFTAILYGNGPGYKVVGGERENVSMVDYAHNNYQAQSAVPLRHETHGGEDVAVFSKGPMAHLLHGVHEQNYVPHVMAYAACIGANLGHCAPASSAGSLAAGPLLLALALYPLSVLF

inhibition, inactive:
CCN1C(=O)OC2(CCCCC2)C1(C)O (stereo not drawn) 13%
O=C(NCCN1CCOCC1)c1cc2ccccc2o1 9.4%
Cc1cc2c(c(Sc3ccccc3)n1)C(=O)OC2 7.5%
O=C(N1CCOCC1)N1CCN(CC(O)COc2ccc3ccccc3c2)CC1 (stereo not drawn) 16.3%
Cn1c2ccccc2c2nnc(SCN3C(=O)c4ccccc4C3=O)nc21 8.4%
Cc1cc(C(=O)OCC(=O)Nc2nc(-c3ccccc3)cs2)c(C)o1 1.4%
O=c1c2ccccc2nc2n1CCCS2 4.5%
COc1cc2[nH]c3c(N4CCN(c5ccc(Cl)cc5)CC4)ncnc3c2cc1OC 5.3%
O=C(CCC(=O)c1ccc(F)cc1)OC1CCOC1=O (stereo not drawn) 6.6%
COc1ccccc1N1CCN(C(=O)CSc2ccc3c(C)cc(C)nc3n2)CC1 10.2%
Oc1ccccc1Oc1ncc(Br)c(N2CCOCC2)n1 -1.3%
COc1ccccc1-c1nc(SCC(=O)O)n[nH]1 4.7%
C/C(N)=C(/C#N)C(=O)CSc1ncnc2ccccc12 5.5%
Cc1nc2sc(C(c3cccc(F)c3)N3CCCC(C)C3)c(O)n2n1 (stereo not drawn) 5.8%
COc1ccc(OC)c2c1CCC2=O 8.1%
CN(CCCNC(=O)C1CCC(=O)N1Cc1ccc(F)cc1)c1ccccc1 (stereo not drawn) 1.1%
Cc1cc(C(=O)NCCN2CCN(c3cccc(Cl)c3)CC2)n(-c2ccccc2)n1 10.8%
CCc1c(C)[nH]c2ccc(C)cc2c1=O 7.8%
CCCCn1c(NCCN(C)C)nc2c1c(=O)[nH]c(=O)n2C -1%
O=C(CSc1oc(-c2ccccc2)nc1S(=O)(=O)c1ccc(F)cc1)NCC1CCCO1 (stereo not drawn) 1.7%
O=C(COc1ccc(S(=O)(=O)N2CCOCC2)cc1)Nc1ccc2c(c1)OCCO2 -6.1%
C=CCN1C(=O)C(O)(CC(=O)c2ccccc2)c2ccccc21 (stereo not drawn) 7.7%
CN(C)c1oc(-c2ccc(OCc3ccc(Cl)cc3)cc2)nc1C#N 5.2%
O=C(c1ccc(CNS(=O)(=O)c2cccc(C(F)(F)F)c2)cc1)N1CCOCC1 19.5%
CCn1cnc2sc(C(=O)N3CCN(Cc4ccc5c(c4)OCO5)CC3)c(C)c2c1=O 0.3%
c1ccc(N2CCN(C3CCSC3)CC2)cc1 (stereo not drawn) 13.5%
COCCNc1ncnc2nc[nH]c12 8.7%
CCOCCCNC(=O)C(c1ccc(C)cc1)N1CCOCC1 (stereo not drawn) -1%
CS(=O)(=O)N(CC(=O)NCc1ccc2c(c1)OCO2)c1ccc(Cl)cc1 6.8%
CCOc1ccc(CNc2ccc3c(c2)ncn3C)cc1 16.9%
Cc1nccn1CCC(=O)O 5.3%
CCc1ccccc1N1C(=O)C2CC(C)=C(C)CC2C1=O (stereo not drawn) 5.3%
Cc1cc(C(=O)NC(C)c2ccncc2)cs1 (stereo not drawn) 3.5%
Cc1ccc(S(=O)(=O)Cn2nnnc2C(c2ccc(F)cc2)N2CCCCC2)cc1 (stereo not drawn) 3.5%
CCCCCC(=O)N1CCN(CCN=CC2=C(O)CC(c3ccco3)CC2=O)CC1 (stereo not drawn) 8%
O=C(NCCN1CCOCC1)C1CCN(c2nc3ccccc3o2)CC1 7.3%
CCCc1ccc(S(=O)(=O)NCCc2ccncc2)cc1 10.5%
CCc1ccc2[nH]c(=O)c(C(c3nnnn3CC3CCCO3)N3CCCc4ccccc43)cc2c1 (stereo not drawn) 19.5%
COc1cc(C2C3CN(C)CC=C3C(C#N)=C(N)C2(C#N)C#N)ccc1OC(C)C (stereo not drawn) -0.1%
CC1c2nc3ccccc3n2C(CC(=O)NCc2ccccn2)C(=O)N1Cc1ccccc1 (stereo not drawn) 12.3%
Cc1onc(-c2c(F)cccc2Cl)c1C(=O)Nc1cccc2nsnc12 13.1%
COc1cc(C)nc(OCCNC(=O)COc2ccc(Cl)cc2Cl)n1 13.3%
COc1ccc(CNS(=O)(=O)c2ccc(C3CNC(=O)C3)cc2)cc1 (stereo not drawn) 8.2%
O=C(CSc1nnc2scc(-c3ccccc3)n12)N1CCCc2ccccc21 5.3%
C=CCOc1ccccc1C1C2=C(CC(C)(C)CC2=O)Nc2c1c(=O)n(C)c(=O)n2C (stereo not drawn) 4.4%
COC(=O)N(C)CCCC1(C)C(=O)N(C)c2ccc(O)cc21 (stereo not drawn) 8.6%
c1ccc(CSc2nncn2-c2ccccn2)cc1 17.8%
Cc1ccnc(NS(=O)(=O)c2cccs2)c1 14.5%
CCCc1noc2c1C(c1ccoc1)C(C#N)=C(N)N2 (stereo not drawn) 15.5%
CCN(CC)CCCN1C(=O)C(=O)/C(=C(/O)c2ccc3c(c2)OCCO3)C1c1ccc(C)o1 (stereo not drawn) 6.3%
c1ccc(CCc2nn3c(Cn4cnc5ccccc54)nnc3s2)cc1 10.8%
CCn1c2ccccc2c2nnc(SCC(=O)c3ccccc3)nc21 14.3%
CC(C)(CNS(=O)(=O)c1ccc(F)cc1)CNS(=O)(=O)c1ccc(F)cc1 10.8%
COc1ccc(CN(Cc2cc3cc4c(cc3[nH]c2=O)OCO4)C(=O)NC2CCCCC2)cc1 6.8%
O=C(NCc1ccco1)C(c1ccco1)N(CCc1ccccc1)C(=O)Cn1nnc2ccccc21 (stereo not drawn) 12.6%
Cc1ccc(N2C(=O)C3C(C2=O)C(C(=O)c2ccc(Cl)cc2)N2CCCC32)cc1 (stereo not drawn) 12%
CCOC(=O)c1cccnc1SCC(=O)N(C)c1ccccc1 -1.1%
O=C(Nc1c(Cl)cc(Cl)cc1C(=O)NCC1CCCO1)c1ccco1 (stereo not drawn) 5.4%
COC(=O)c1nc(NC(=O)C(C)C)n[nH]1 5.3%
COc1ccc2c(=O)c3c(=O)n(Cc4ccco4)c(-c4ccc(C)cc4)nc3oc2c1 9.7%
Cc1ccc(OCCn2c(=O)cnc3ccccc32)cc1 3.3%
CC1CCN(S(=O)(=O)c2cccc(C(=O)Nc3ccccn3)c2)CC1 24.3%
CCN1C(=O)C(Cc2nc3ccccc3c(=O)n2C)c2ccccc21 (stereo not drawn) 10.6%
